Values joined by “and” are separate entries in the source; they are usually repeats but may differ in a detail not shown here. Equal values may be shown once. Inconclusive results are not listed. Active and inactive are the calls of the source. Unless noted, calls come from the whole dose curve; as a rule, active = well fitted curve in the direction sought with a large enough effect in the repeat runs; inconclusive = weak or mixed curves; inactive = no such curve, though single readings can be large; an effect the other way counts as inactive or inconclusive.
Assays:
[1] = qHTS assay to identify small molecule agonists of the vitamin D receptor (VDR) signaling pathway - cell viability counter screen (AID 743224); note: % is set by controls: 0 for no effect and ±100 for the full control effect; nearly all actives have a fitted effect of over 50% in size
How it was run: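 VDR-bla cells, 4 h after plating, exposed to compounds for 16 h at 37C; viability then read in the same wells as CellTiter-Glo luminescence after 30 min at room temperature, following the bla FRET read.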

[2] = qHTS assay to identify small molecule antagonists of the vitamin D receptor (VDR) signaling pathway - cell viability counter screen (AID 743225); note: % is set by controls: 0 for no effect and ±100 for the full control effect; nearly all actives have a fitted effect of over 50% in size
How it was run: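 Viability counter screen run in the same wells as the beta-lactamase reporter assay: HEK 293T VDR-UAS-bla cells, 16 h compound exposure at 37C with 3 nM (final) 1-alpha,25-dihydroxyvitamin D3. CellTiter-Glo luminescence, 30 min, room temperature.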

[3] = qHTS assay to identify small molecule agonists of the NFkB signaling pathway - cell viability counter screen (AID 1159515; calls by dose curve; note: % is set by controls: 0 for no effect and ±100 for the full control effect; nearly all actives have a fitted effect of over 55% in size)
How it was run: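 NFkB-bla ME-180 cells, 2,000/well, plated overnight at 37 C; compound added for 5 hr at 37 C. Viability read in the same wells as the bla reporter, by CellTiter-Glo luminescence after 30 min at room temperature.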

[4] = qHTS assay to identify small molecule agonists of the endoplasmic reticulum stress response signaling pathway - cell viability counter screen (AID 1159517; calls by dose curve;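 note: HeLa cells carrying an ER stress response element beta-lactamase reporter; % is set by controls: 0 for no effect and ±100 for the full control effect; nearly all actives have a fitted effect of over 50% in size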)
How it was run: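 Cells, HeLa ESRE-bla; density, 1,500/well; dosing, 5 hr at 37 C, 5% CO2; readout, CellTiter-Glo luminescence after 30 min RT.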

[5] = qHTS assay to identify small molecule antagonists of the retinoid-related orphan receptor gamma (ROR-gamma) signaling pathway - cell viability counter screen (AID 1159520); note: % is set by controls: 0 for no effect and ±100 for the full control effect; nearly all actives have a fitted effect of over 50% in size
How it was run: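 Cytotoxicity was read from cellular ATP (CellTiter-Glo luminescence) after 16 hr at 37 C with 1 uM doxycycline induction. The inducer was added 2 hr after compound transfer to Tet-on ROR gamma CHO cells.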

[6] = target: Nuclear receptor ROR-gamma (Homo sapiens) (UniProt P51449); test: qHTS assay to identify small molecule antagonists of the retinoid-related orphan receptor gamma (ROR-gamma) signaling pathway (AID 1159521; note: nearly all actives have a fitted effect of over 50% in size; note: potency is the fitted concentration of half-maximal effect)
How it was run: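 Luminescence readout (ONE-Glo, 30 min RT) after 16 h doxycycline induction; loss of signal scored as antagonism. CHO cells with TET-inducible RORγ and RORE-LUC reporter; compounds added 2 h before 1 uM final doxycycline.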

[7] = qHTS assay to identify small molecule agonists of the AP-1 signaling pathway - cell viability counter screen (AID 1159525; calls by dose curve; note: nearly all actives have a fitted effect of over 55% in size)
How it was run: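 Luminescent ATP readout (Cell Titer Glo, 30 min RT), normalised to DMSO and tetra n-octyl ammonium bromide controls. Cells were ME-180 AP-1-bla in 0.5% dialyzed FBS Opti-MEM, with a 5 h, 37 °C compound exposure.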

[8] = qHTS assay to identify small molecule agonists of the AP-1 signaling pathway (AID 1159526; calls by dose curve; note: % is set by controls: 0 for no effect and ±100 for the full control effect)
[9] = target: Retinoic acid receptor RXR-alpha (Homo sapiens) (UniProt P19793); test: qHTS assay to identify small molecule agonists of the RXR signaling pathway (AID 1159527; calls by dose curve; note: nearly all actives have a fitted effect of over 35% in size; note: potency is the fitted concentration of half-maximal effect)
Chain of Retinoic acid receptor RXR-alpha (Homo sapiens) (P19793 whole entry, looked up): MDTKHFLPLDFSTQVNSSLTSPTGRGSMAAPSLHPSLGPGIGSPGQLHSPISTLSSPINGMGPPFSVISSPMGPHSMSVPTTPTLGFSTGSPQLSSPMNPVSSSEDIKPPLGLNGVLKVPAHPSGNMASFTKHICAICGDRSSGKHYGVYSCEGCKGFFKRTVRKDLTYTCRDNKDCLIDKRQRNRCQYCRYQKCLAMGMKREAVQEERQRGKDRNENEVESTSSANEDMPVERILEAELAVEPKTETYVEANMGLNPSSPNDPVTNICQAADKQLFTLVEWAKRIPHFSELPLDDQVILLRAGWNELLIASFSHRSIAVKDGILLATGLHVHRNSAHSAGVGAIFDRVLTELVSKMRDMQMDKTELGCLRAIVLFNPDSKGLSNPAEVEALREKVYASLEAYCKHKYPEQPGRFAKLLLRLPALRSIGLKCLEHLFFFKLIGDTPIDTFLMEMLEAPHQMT
How it was run: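 Agonist mode; 9-cis retinoic acid positive control. HEK 293T UAS-bla reporter cells, 2% charcoal-stripped FBS, 16 hr compound exposure at 37 C/5% CO2. LiveBLAzer B/G FRET substrate 2 hr RT; ex 405, em 460/530 nm.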

[10] = qHTS assay to identify small molecule agonists of the RXR signaling pathway - cell viability counter screen (AID 1159529)
How it was run: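 Luminescence from CellTiter-Glo (30 min, RT) measured viability in the same wells as the beta-lactamase reporter readout. Cells: GeneBLAzer RXR-alpha HEK 293T, 2% charcoal-stripped FBS. Compound exposure 16 hr, 37 C.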

[11] = qHTS assay to identify small molecule antagonists of the retinoid acid receptor (RAR) signaling pathway - cell viability counter screen (AID 1159551); note: % is set by controls: 0 for no effect and ±100 for the full control effect; nearly all actives have a fitted effect of over 35% in size
How it was run: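 C3RL4 RARE-luciferase cells, 1,000/well, incubated overnight, then dosed with compound plus 1 uM retinol (final). After 6 hr at 37 C, viability read by CellTiter-Glo ATP luminescence following 30 min at room temperature.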

[12] = qHTS assay to identify small molecule antagonists of the retinoic acid receptor (RAR) signaling pathway (AID 1159552)
How it was run: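 Luminescence from a RARE luciferase reporter in C3RL4 cells served as read-out. Cells received compounds together with 1 uM final retinol and incubated 6 hr at 37 C before detection reagent was added for 30 min at room temperature.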

[13] = qHTS assay to identify small molecule agonists of the retinoic acid receptor (RAR) signaling pathway (AID 1159553); conditions: C3RL4 RARE luciferase reporter, agonist, 6 h; activation: at 73.3 µM (top of the series) unless noted; note: % is set by controls: 0 for no effect and ±100 for the full control effect
How it was run: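 C3RL4 RARE-luciferase cells were seeded at 1,000/well and grown overnight at 37 C, then exposed to compounds for 6 hr at 37 C, 5% CO2. Luciferase reagent was added and luminescence was read after 30 min at room temperature.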

[14] = qHTS assay to identify small molecule antagonists of the estrogen related receptor (ERR) signaling pathway - cell viability counter screen (AID 1224818); note: % is set by controls: 0 for no effect and ±100 for the full control effect
How it was run: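 ERR cells, 2,000 per well, compound added after 6 h and incubated 17.5 h at 37 C. Viability read by CellTiter-Fluor fluorescence after a further 30 min at 37 C.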

[15] = qHTS assay to identify small molecule antagonists of the estrogen related receptor (ERR) signaling pathway (AID 1224819)
How it was run: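 ERR reporter cell line (NTP) plated at 2,000 cells/well, settled 6 h at 37C/5% CO2, then exposed to LOPAC compounds for 18 h at 37C. One-Glo luciferase luminescence read after 30 min at room temperature.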

[16] = qHTS assay to identify small molecule agonists of the estrogen related receptor (ERR) signaling pathway (AID 1224820); note: % is set by controls: 0 for no effect and ±100 for the full control effect
How it was run: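 ERR reporter cells (NTP line) plated 2,000/well, incubated 6 h at 37 C/5% CO2, then pinned with compounds in DMSO and held 18 h at 37 C. One-Glo added; luminescence read after 30 min at room temperature.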

[17] = tested on: estrogen-related receptor alpha (ERRalpha) with PGC-1alpha coactivator, human; test: qHTS assay to identify small molecule antagonists of the estrogen related receptor signaling pathway with the pleiotropic PPARgamma coactivator (PGC) (AID 1224821; calls by dose curve)
How it was run: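 Cells engineered for PGC/ERR signalling (line from NTP) were plated 6 h at 37 C/5% CO2, then exposed to DMSO-dissolved compound for 18 h at 37 C. Luciferase activity was read by One-Glo luminescence after 30 min at room temperature.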

[18] = qHTS assay to identify small molecule antagonists of the estrogen related receptor signaling pathway with the pleiotropic PPARgamma coactivator (PGC) cell viability counter screen (AID 1224822; note: % is set by controls: 0 for no effect and ±100 for the full control effect)
How it was run: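 PGC/ERR cells rested 6 h, then compound-treated 17.5 h at 37 C. CellTiter-Fluor added for 30 min at 37 C, viability measured by fluorescence intensity.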

[19] = qHTS assay to identify small molecule agonists of the estrogen related receptor signaling pathway with the pleiotropic PPARgamma coactivator (PGC) (AID 1224823); note: % is set by controls: 0 for no effect and ±100 for the full control effect
How it was run: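 PGC/ERR reporter cells were seeded, rested 6 h at 37 C/5% CO2, then exposed to compounds in DMSO by pin transfer for 18 h at 37 C. Luciferase activity was read as luminescence after One-Glo reagent and 30 min at room temperature.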

C[C@@H](O)[C@H](N)C(=O)O
inactive: Potency [1] | Potency [2] | Potency [3] | Potency [4] | activity, negative = cytotoxicity [5] -0.243% [at 19 µM] | activity change, negative = inhibition [6] 1.16% [at 19 µM] | viability change, negative = cytotoxic [7] 3.86% [at 15.8 µM] | activation [8] -7.74% [at 15.8 µM] | activation [9] 0.146% [at 15.8 µM] | activity change, negative = cytotoxicity [10] 1.63% [at 15.8 µM] | activity change, negative = cytotoxicity [11] -1.86% [at 19 µM] | activity, negative = inhibition [12] 42.8% [at 19 µM] | Potency [13]

C=C(C)c1cccc(C(=C)C)c1
inactive: Potency [1] | Potency [2] | Potency [3] | Potency [4] | Potency [5] | Potency [6] | Potency [7] | Potency [8] | Potency [9] | Potency [10] | Potency [11] | Potency [12] | Potency [13]

ClCCl
inactive: Potency [1] | Potency [2] | Potency [3] | Potency [4] | Potency [5] | Potency [6] | Potency [7] | Potency [8] | Potency [9] | Potency [10] | Potency [11] | Potency [12] | Potency [13]

Cc1cc(C(C)(C)C)cc(C)c1CC1=NCCN1
inactive: Potency [1] | Potency [2] | Potency [3] | Potency [4] | Potency [5] | Potency [6] | Potency [7] | Potency [8] | Potency [9] | Potency [11] | Potency [12] | Potency [13] | outcome [14] | Potency [15] | outcome [16] | Potency [17] | Potency [18] | outcome [19]

OC/C=C/CO
inactive: Potency [1] | Potency [2] | Potency [3] | Potency [4] | Potency [5] | Potency [6] | Potency [7] | Potency [8] | Potency [9] | Potency [10] | Potency [11] | Potency [12] | Potency [13]

Cc1c(C)c2c(c(C)c1OC(=O)c1cccnc1)CC[C@@](C)(CCC[C@H](C)CCC[C@H](C)CCCC(C)C)O2
inactive: Potency [2] | Potency [3] | Potency [4] | Potency [5] | Potency [6] | Potency [7] | Potency [8] | Potency [9] | Potency [10] | Potency [11] | Potency [12] | Potency [13]

Nc1ccc(C(=O)O)c(O)c1
inactive: Potency [1] | Potency [2] | Potency [3] | Potency [4] | Potency [5] | Potency [6] | Potency [7] | Potency [8] | Potency [9] | Potency [10] | Potency [11] | Potency [12] | Potency [13]

CC(C)OC(=O)C(O)(CC(=O)O)CC(=O)O
inactive: Potency [1] | Potency [2] | Potency [3] | Potency [4] | Potency [5] | Potency [6] | Potency [7] | Potency [8] | Potency [10] | Potency [11]
active: Potency [9] 21.9 µM

CN(C)Cc1ccccc1O
inactive: Potency [1] | Potency [2] | Potency [3] | Potency [4] | Potency [5] | Potency [6] | Potency [7] | Potency [8] | Potency [9] | Potency [10] | Potency [11] | Potency [12] | Potency [13]

Nc1nc(N)nc(-c2cc(Cl)ccc2Cl)n1
inactive: Potency [1] | Potency [3] | Potency [4] | Potency [5] | Potency [6] | Potency [7] | Potency [8] | Potency [9] | Potency [10] | Potency [11]

COc1cc(C)ccc1O
inactive: Potency [1] | Potency [2] | Potency [3] | Potency [4] | Potency [5] | Potency [6] | Potency [7] | Potency [8] | Potency [9] | Potency [10] | Potency [11] | Potency [12] | Potency [13]

Oc1ccccc1O
inactive: Potency [1] | Potency [2] | Potency [3] | Potency [4] | Potency [5] | Potency [7] | Potency [8] | Potency [9] | Potency [10] | Potency [12] | Potency [13] | outcome [14] | Potency [18]
active: Potency [6] 8.74 µM and 27.3 µM

CCn1c2ccccc2c2cc([N+](=O)[O-])ccc21
inactive: Potency [1] | Potency [3] | Potency [4] | Potency [5] | Potency [6] | Potency [7] | Potency [8] | Potency [10] | Potency [11] | Potency [12] | Potency [13]

O=c1c(O)c(-c2ccc(O)cc2O)oc2cc(O)cc(O)c12
inactive: Potency [2] | Potency [3] | Potency [4] | Potency [5] | Potency [6] | Potency [7] | Potency [8] | Potency [9] | Potency [10] | Potency [11] | outcome [14] | Potency [18]

CCCNCCC
inactive: Potency [1] | Potency [2] | Potency [3] | Potency [4] | Potency [5] | Potency [6] | Potency [7] | Potency [8] | Potency [9] | Potency [10] | Potency [11] | Potency [12] | Potency [13]

From PubChem BioAssay (Tox21)
